Test [1] can be described thus: NCI Yeast Anticancer Drug Screen. Data for the rad50 strain (AID 155).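 Further: 0% = growth of vehicle-only cultures of the same strain.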 Conditions: S. cerevisiae rad50 strain growth inhibition, active compounds read high. An outline of the steps:
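Compounds were tested on a yeast strain with an engineered DNA damage repair alteration; the reported value is growth inhibition normalised to vehicle treatment.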

The nature of test [2]: NCI Yeast Anticancer Drug Screen. Data for the mec2-1 strain (AID 157). Conditions: S. cerevisiae mec2-1 strain, active compounds read high. The essentials: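 Compounds were applied to mec2-1 yeast cells. Their growth was then compared with that of vehicle-treated cultures to give growth inhibition.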
Test [3] in a line: NCI Yeast Anticancer Drug Screen. Data for the sgs1 mgt1 strain (AID 161).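 Further: 0% = growth of cultures given vehicle only.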 To be noted: S. cerevisiae sgs1 mgt1 strain, active compounds read high. An outline of the steps: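 Compounds are added to genetically altered yeast, and growth is compared with cultures given vehicle alone to give percent inhibition.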
Test [4] is described as follows: NCI Yeast Anticancer Drug Screen. Data for the cln2 rad14 strain (AID 165).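 Further: 0% = growth equal to vehicle treated cultures.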 To be noted: S. cerevisiae cln2 rad14 strain, active compounds read high. The essentials:
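Strain: cln2 rad14 yeast, altered in cell cycle control and DNA damage repair. Read-out: growth inhibition vs vehicle.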

Test [5] is described as follows: NCI Yeast Anticancer Drug Screen. Data for the bub3 strain (AID 167). To be noted: S. cerevisiae bub3 mutant strain, active compounds read high. The essentials:
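Growth of a checkpoint-deficient yeast mutant is measured after compound exposure. Values represent inhibition relative to vehicle.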

Test [6] in a line: NCI Yeast Anticancer Drug Screen. Data for the mlh1 rad18 strain (AID 175). Conditions: S. cerevisiae mlh1 rad18 strain growth inhibition, active compounds read high. An outline of the steps:
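A repair-deficient yeast strain is exposed to test compound, and growth is scored relative to vehicle-treated controls.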

[7] abbreviates: at 5.0 µM (retest, dose inferred, filed as 0.5).
The mark [8] stands for this setting: at 50.0 µM (retest, dose inferred, filed as 5.0).

This is part of a sample that, as a whole, favours compounds with a hit. Of some 79,000 tested, about 15% had one in any assay. Unmarked numbers belong to inactive results. Calls of active or inactive are those of the source. No stated cut-off is given here; in the data, active means growth inhibition above about 70%; inactive means the rest.

As to `O=C1C=C(N2CC2)C(=O)C=C1N1CC1`, the growth inhibition was 91% (active) in test [1] (setting [7]); 98% (active) in test [1] (setting [8]); 90% (active) in test [2] (setting [7]); 99% (active) in test [2] (setting [8]); 27% in test [3] (setting [7]); 41% in test [3] (setting [8]). Also, the growth inhibition is 88% (active) in test [3] (at 50.0 µM); 24% in test [4] (setting [7]); 25% in test [4] (setting [8]); 89.2% (active) in test [4] (at 50.0 µM); 20% in test [5] (setting [7]); 55% in test [5] (setting [8]). The growth inhibition in test [5] (at 50.0 µM) is 87.7% (active); in test [6] (setting [7]), 94% (active); in test [6] (setting [8]) it was 97% (active).

Turning to `COc1cc(/C=C/[N+](=O)[O-])cc(OC)c1OC`, the growth inhibition in test [1] (setting [7]) was 34%; in test [1] (setting [8]) it was 99% (active); in test [2] (setting [7]) it was 22%; in test [2] (setting [8]), 99% (active); in test [3] (setting [7]), 48%; in test [3] (setting [8]), 100% (active). Moreover, the growth inhibition is 13% in test [4] (setting [7]); 99% (active) in test [4] (setting [8]); 19% in test [5] (setting [7]); 100% (active) in test [5] (setting [8]); -8% in test [6] (setting [7]); 99% (active) in test [6] (setting [8]).

On to `CC(=O)[CH-]C(C)=O.CC(=O)[CH-]C(C)=O.N=CC=N.[Sn+2]`, for which the growth inhibition was 95% (active) in test [1] (setting [7]); 98% (active) in test [1] (setting [8]); 88.2% (active) in test [1] (at 50.0 µM); 98% (active) in test [3] (setting [7]); 99% (active) in test [3] (setting [8]); 94.2% (active) in test [3] (at 50.0 µM). The growth inhibition was 87% (active) in test [4] (setting [7]); 97% (active) in test [4] (setting [8]); 93.5% (active) in test [4] (at 50.0 µM); 98% (active) in test [5] (setting [7]); 99% (active) in test [5] (setting [8]); 93.3% (active) in test [5] (at 50.0 µM).

`CC1CCN(C(CC(=O)c2ccccc2)C(=O)c2ccccc2)CC1` (stereo not drawn): the growth inhibition in test [1] (setting [7]) is 20%; in test [1] (setting [8]) it was 99% (active); in test [2] (setting [7]) it was 7%; in test [2] (setting [8]) it was 100% (active); in test [3] (setting [7]) it was 21%; in test [3] (setting [8]) it was 99% (active). Further, the growth inhibition in test [4] (setting [7]) is 9%; in test [4] (setting [8]) it was 99% (active); in test [5] (setting [7]) it was 13%; in test [5] (setting [8]) it was 100% (active); in test [6] (setting [7]), -2%; in test [6] (setting [8]) it was 98% (active).

With `CCCC1CC[N-]CC1.CCCC1CC[N-]CC1.N#C[S-].N#C[S-].[Cd]`, the growth inhibition in test [1] (setting [7]) was 31%; in test [1] (setting [8]), 86% (active); in test [2] (setting [7]), 10%; in test [2] (setting [8]) it was 59%; in test [3] (setting [7]) it was 10%; in test [3] (setting [8]), 76% (active). In addition, the growth inhibition in test [4] (setting [7]) is 9%; in test [4] (setting [8]), 65%; in test [5] (setting [7]), 8%; in test [5] (setting [8]), 56%; in test [6] (setting [7]), -14%; in test [6] (setting [8]), 46%.

For the compound `CCCCCCCNC(=O)CI`, the growth inhibition in test [1] (setting [7]) is 42%; in test [1] (setting [8]), 99% (active); in test [2] (setting [7]), 13%; in test [2] (setting [8]), 100% (active); in test [3] (setting [7]) it was 33%; in test [3] (setting [8]), 100% (active). For the same compound, the growth inhibition was 9% in test [4] (setting [7]); 94% (active) in test [4] (setting [8]); 52% in test [5] (setting [7]); 100% (active) in test [5] (setting [8]); 23% in test [6] (setting [7]); 99% (active) in test [6] (setting [8]).

`O=C(CBr)OCCBr`: the growth inhibition in test [1] (setting [7]) was 59%; in test [1] (setting [8]) it was 99% (active); in test [2] (setting [7]) it was 33%; in test [2] (setting [8]) it was 99% (active); in test [3] (setting [7]) it was 73% (active); in test [3] (setting [8]) it was 100% (active). In addition, the growth inhibition was 25% in test [4] (setting [7]); 98% (active) in test [4] (setting [8]); 56% in test [5] (setting [7]); 99% (active) in test [5] (setting [8]); 29% in test [6] (setting [7]); 98% (active) in test [6] (setting [8]).

In the case of `Oc1c(Cl)c(Cl)cc(Cl)c1Cl`, the growth inhibition is 8% in test [1] (setting [7]); 90% (active) in test [1] (setting [8]); 23.5% in test [1] (at 50.0 µM); 34% in test [3] (setting [7]); 95% (active) in test [3] (setting [8]); 61.1% in test [3] (at 50.0 µM). In addition, the growth inhibition in test [4] (setting [7]) was -27%; in test [4] (setting [8]), 94% (active); in test [4] (at 50.0 µM), 79.8% (active); in test [5] (setting [7]), 13%; in test [5] (setting [8]), 92% (active); in test [5] (at 50.0 µM), 48.3%. Moreover, the growth inhibition in test [6] (setting [7]) was -6%; in test [6] (setting [8]), 92% (active); in test [6] (at 50.0 µM), 61.8%.

As for `CC(c1ccccc1)N1O[C@]12CC[C@@]1(C)C(CCCC13OCCO3)C2` (stereo partly drawn), the growth inhibition in test [1] (setting [7]) was 88% (active); in test [1] (setting [8]), 97% (active); in test [1] (at 50.0 µM), 92% (active); in test [3] (setting [7]), 36%; in test [3] (setting [8]), 97% (active); in test [3] (at 50.0 µM), 92.2% (active). The growth inhibition was 95% (active) in test [4] (setting [7]); 98% (active) in test [4] (setting [8]); 91.2% (active) in test [4] (at 50.0 µM); 94% (active) in test [5] (setting [7]); 98% (active) in test [5] (setting [8]); 91% (active) in test [5] (at 50.0 µM). Further, the figures for the growth inhibition in test [6] (setting [7]), in test [6] (setting [8]) and in test [6] (at 50.0 µM) were 93% (active), 97% (active) and 91.5% (active), respectively.

Consider `O=C([O][Hg][CH2]C1COC([CH2][Hg][O]C(=O)c2ccccc2)CO1)c1ccccc1` (stereo not drawn), for which the growth inhibition is 98% (active) in test [1] (setting [7]); 98% (active) in test [1] (setting [8]); 99% (active) in test [2] (setting [7]); 99% (active) in test [2] (setting [8]); 99% (active) in test [3] (setting [7]); 99% (active) in test [3] (setting [8]). In addition, the growth inhibition was 89.5% (active) in test [3] (at 50.0 µM); 97% (active) in test [4] (setting [7]); 98% (active) in test [4] (setting [8]); 90.6% (active) in test [4] (at 50.0 µM); 100% (active) in test [5] (setting [7]); 99% (active) in test [5] (setting [8]). Besides, the growth inhibition in test [5] (at 50.0 µM) is 89.7% (active); in test [6] (setting [7]) it was 98% (active); in test [6] (setting [8]) it was 98% (active).

With `CC/C(=C\c1ccc(Cl)c(Cl)c1)[N+](=O)[O-]`, the growth inhibition in test [1] (setting [7]) is 97% (active); in test [1] (setting [8]), 99% (active); in test [2] (setting [7]), 52%; in test [2] (setting [8]), 100% (active); in test [3] (setting [7]) it was 99% (active); in test [3] (setting [8]), 100% (active). In addition, the growth inhibition in test [4] (setting [7]) was 13%; in test [4] (setting [8]), 99% (active); in test [5] (setting [7]) it was 60%; in test [5] (setting [8]) it was 99% (active); in test [6] (setting [7]) it was 14%; in test [6] (setting [8]), 99% (active).

Turning to `C[C](=O)[Hg][O]c1ccc(N=Cc2ccccc2O)cc1`, the growth inhibition in test [1] (setting [7]) is 99% (active); in test [1] (setting [8]) it was 99% (active); in test [2] (setting [7]), 100% (active); in test [2] (setting [8]), 100% (active); in test [3] (setting [7]) it was 100% (active); in test [3] (setting [8]) it was 100% (active). Besides, the growth inhibition in test [4] (setting [7]) was 99% (active); in test [4] (setting [8]) it was 99% (active); in test [5] (setting [7]), 100% (active); in test [5] (setting [8]), 99% (active); in test [6] (setting [7]), 99% (active); in test [6] (setting [8]) it was 99% (active).

As to `C[CH2][Sn]([CH2]C)([CH2]C)[CH2]C`, the growth inhibition in test [1] (setting [7]) is 6%; in test [1] (setting [8]) it was 54%; in test [2] (setting [7]), 3%; in test [2] (setting [8]) it was 22%; in test [3] (setting [7]), -3%; in test [3] (setting [8]) it was 58%. Also, the growth inhibition in test [4] (setting [7]) was -6%; in test [4] (setting [8]), 12%; in test [5] (setting [7]), 0%; in test [5] (setting [8]), 35%; in test [6] (setting [7]), -8%; in test [6] (setting [8]) it was 44%.
